# Laboratory results taken from the supplement of paper PMC10849652.
# Of roughly 7,900 targets only a part is listed; those with a hit were picked by preference. About 0.6% of all pairs of compound and target were hits. A number with no mark means an inactive call.
# What was measured:
# Assay in all cases: log2 fold change, soluble protein after heating vs DMSO (PISA); higher = thermal stabilisation; K562 cells, 10 uM, 30 min; active = over 0.2 and 3.5 SD of the protein, either way, in both replicates (recomputed)
# [1] = compound: CS(=O)(=O)c1ccc(-c2cnc(N)c(C(=O)Nc3ccccc3)n2)cc1
# Method in brief: (§1)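 K562 cells (2×10^6 cells/mL) were treated with 10 μM compound for 30 min, and aliquots were heated for 3 min over 48°C-58°C. Pooled aliquots were extracted in PBS with 0.5% NP-40 at 4°C, and the supernatant after 21,000xg for 90 min was measured by TMTpro 16plex LC-MS/MS with channel sums equalised. Reported thermal stability, relative to control samples and from duplicates, is a log2 fold change.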
# crizotinib = compound: C[C@@H](Oc1cc(-c2cnn(C3CCNCC3)c2)cnc1N)c1c(Cl)ccc(F)c1Cl [crizotinib]
# Method in brief: as §1
# [2] = compound: C[C@@H]1COCCN1C2=NC(=NC(=C2)C3(CC3)S(=O)(=O)C)C4=C5C=CNC5=CC=C4
# Method in brief: as §1
# [3] = compound: C[C@H](C1=CC=C(C=C1)C(=O)NC2=C3C=CNC3=NC=C2)N
# Method in brief: as §1
# duvelisib = compound: C[C@H](Nc1ncnc2nc[nH]c12)c1cc2cccc(Cl)c2c(=O)n1-c1ccccc1 [duvelisib]
# Method in brief: as §1
# gandotinib = compound: Cc1cc(Nc2cc(CN3CCOCC3)c3nc(C)c(Cc4ccc(Cl)cc4F)n3n2)n[nH]1 [gandotinib]
# Method in brief: as §1
# tozasertib = compound: Cc1cc(Nc2cc(N3CCN(C)CC3)nc(Sc3ccc(NC(=O)C4CC4)cc3)n2)n[nH]1 [tozasertib]
# Method in brief: as §1
# [4] = compound: Cc1cc(SCc2sc(-c3ccc(C(F)(F)F)cc3)nc2C)ccc1OCC(=O)O
# Method in brief: as §1
# doramapimod = compound: Cc1ccc(-n2nc(C(C)(C)C)cc2NC(=O)Nc2ccc(OCCN3CCOCC3)c3ccccc23)cc1 [doramapimod]
# Method in brief: as §1
# ispinesib = compound: Cc1ccc(C(=O)N(CCCN)[C@@H](c2nc3cc(Cl)ccc3c(=O)n2Cc2ccccc2)C(C)C)cc1 [ispinesib]
# Method in brief: as §1
# bafetinib = compound: Cc1ccc(NC(=O)c2ccc(CN3CC[C@H](N(C)C)C3)c(C(F)(F)F)c2)cc1Nc1nccc(-c2cncnc2)n1 [bafetinib]
# Method in brief: as §1
# [5] = compound: Cc1cccc(CC(=O)N2CCc3c2ccc(-c2cn(C)c4ncnc(N)c24)c3F)n1
# Method in brief: as §1
# nilotinib = compound: Cc1cn(-c2cc(NC(=O)c3ccc(C)c(Nc4nccc(-c5cccnc5)n4)c3)cc(C(F)(F)F)c2)cn1 [nilotinib]
# Method in brief: as §1
# [6] = compound: Cc1nc(Nc2n[nH]c3c2CN(C(=O)N[C@H](CN(C)C)c2ccccc2)C3(C)C)c2sccc2n1
# Method in brief: as §1
# dasatinib = compound: Cc1nc(Nc2ncc(C(=O)Nc3c(C)cccc3Cl)s2)cc(N2CCN(CCO)CC2)n1 [dasatinib]
# Method in brief: as §1
# [7] = compound: Cc1ncc(-c2ccnc(Nc3ccc(S(C)(=O)=O)cc3)n2)n1C(C)C
# Method in brief: as §1
# [8] = compound: Cn1cc(-c2ccc3c(c2)CCN3C(=O)Cc2cccc(C(F)(F)F)c2)c2c(N)ncnc21
# Method in brief: as §1
# [9] = compound: Cn1cc(-c2ccc3nnc(C(F)(F)c4ccc5ncccc5c4)n3n2)cn1
# Method in brief: as §1
# tipifarnib = compound: Cn1cncc1[C@@](N)(c1ccc(Cl)cc1)c1ccc2c(c1)c(-c1cccc(Cl)c1)cc(=O)n2C [tipifarnib]
# Method in brief: as §1
# mubritinib = compound: FC(F)(F)c1ccc(/C=C/c2nc(COc3ccc(CCCCn4ccnn4)cc3)co2)cc1 [mubritinib]
# Method in brief: as §1
# Sequence of UniProt Q14997 (Q14997 whole entry, looked up): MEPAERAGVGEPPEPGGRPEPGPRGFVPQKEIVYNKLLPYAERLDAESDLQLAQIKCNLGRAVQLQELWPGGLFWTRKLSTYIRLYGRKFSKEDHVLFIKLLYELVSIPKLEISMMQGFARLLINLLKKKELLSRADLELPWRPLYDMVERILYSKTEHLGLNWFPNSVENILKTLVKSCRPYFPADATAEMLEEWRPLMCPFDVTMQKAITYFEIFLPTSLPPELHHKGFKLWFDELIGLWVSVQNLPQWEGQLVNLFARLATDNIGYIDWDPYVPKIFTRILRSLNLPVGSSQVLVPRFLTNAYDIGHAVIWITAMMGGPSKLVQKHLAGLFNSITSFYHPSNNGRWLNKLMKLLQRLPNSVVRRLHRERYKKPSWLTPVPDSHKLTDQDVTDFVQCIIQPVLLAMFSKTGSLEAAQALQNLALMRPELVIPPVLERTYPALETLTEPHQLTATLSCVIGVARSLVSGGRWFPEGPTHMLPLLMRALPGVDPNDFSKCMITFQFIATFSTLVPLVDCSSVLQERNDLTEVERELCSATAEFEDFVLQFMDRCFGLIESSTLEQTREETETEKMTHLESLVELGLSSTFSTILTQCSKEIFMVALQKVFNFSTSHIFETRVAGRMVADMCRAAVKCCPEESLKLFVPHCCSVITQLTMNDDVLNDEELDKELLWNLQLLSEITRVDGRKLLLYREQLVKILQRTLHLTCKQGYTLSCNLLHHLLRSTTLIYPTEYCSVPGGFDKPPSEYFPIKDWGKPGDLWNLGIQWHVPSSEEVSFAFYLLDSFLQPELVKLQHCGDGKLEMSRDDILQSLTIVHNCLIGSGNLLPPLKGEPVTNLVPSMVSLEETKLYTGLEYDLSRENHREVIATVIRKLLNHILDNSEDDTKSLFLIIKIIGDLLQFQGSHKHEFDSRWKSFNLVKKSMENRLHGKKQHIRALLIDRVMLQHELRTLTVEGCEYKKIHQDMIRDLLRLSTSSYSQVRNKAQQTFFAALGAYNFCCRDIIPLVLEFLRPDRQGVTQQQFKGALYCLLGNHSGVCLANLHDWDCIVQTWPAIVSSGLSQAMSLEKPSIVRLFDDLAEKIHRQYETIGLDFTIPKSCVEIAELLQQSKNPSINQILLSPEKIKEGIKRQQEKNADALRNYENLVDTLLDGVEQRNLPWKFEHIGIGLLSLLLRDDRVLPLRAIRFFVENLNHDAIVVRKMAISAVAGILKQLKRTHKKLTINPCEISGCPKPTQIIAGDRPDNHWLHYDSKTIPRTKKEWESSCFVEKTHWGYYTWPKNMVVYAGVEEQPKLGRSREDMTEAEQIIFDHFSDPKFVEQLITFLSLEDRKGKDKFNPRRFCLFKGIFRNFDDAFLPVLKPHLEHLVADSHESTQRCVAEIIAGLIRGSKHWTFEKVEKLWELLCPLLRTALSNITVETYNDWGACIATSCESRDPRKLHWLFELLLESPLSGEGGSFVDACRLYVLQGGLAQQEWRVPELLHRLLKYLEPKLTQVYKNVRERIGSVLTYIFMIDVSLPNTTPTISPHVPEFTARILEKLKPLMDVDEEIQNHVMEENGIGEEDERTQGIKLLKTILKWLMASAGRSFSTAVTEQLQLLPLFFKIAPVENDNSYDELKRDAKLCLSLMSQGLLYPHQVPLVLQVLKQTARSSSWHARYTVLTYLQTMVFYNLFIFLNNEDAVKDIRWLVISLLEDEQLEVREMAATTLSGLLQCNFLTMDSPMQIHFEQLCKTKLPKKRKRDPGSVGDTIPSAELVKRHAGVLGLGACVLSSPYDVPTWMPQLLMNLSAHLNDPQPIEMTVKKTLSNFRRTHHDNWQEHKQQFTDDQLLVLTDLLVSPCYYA
# Sequence of UniProt Q86T03 (Q86T03 whole entry, looked up): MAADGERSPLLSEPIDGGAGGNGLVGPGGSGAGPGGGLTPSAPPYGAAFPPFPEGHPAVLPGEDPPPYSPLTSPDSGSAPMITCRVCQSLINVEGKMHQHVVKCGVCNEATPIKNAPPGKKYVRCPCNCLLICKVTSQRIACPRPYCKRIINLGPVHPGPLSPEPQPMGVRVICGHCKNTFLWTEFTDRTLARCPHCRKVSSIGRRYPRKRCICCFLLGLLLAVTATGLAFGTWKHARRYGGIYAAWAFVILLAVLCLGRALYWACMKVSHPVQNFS
# Sequence of UniProt Q8TBX8 (Q8TBX8 whole entry, looked up): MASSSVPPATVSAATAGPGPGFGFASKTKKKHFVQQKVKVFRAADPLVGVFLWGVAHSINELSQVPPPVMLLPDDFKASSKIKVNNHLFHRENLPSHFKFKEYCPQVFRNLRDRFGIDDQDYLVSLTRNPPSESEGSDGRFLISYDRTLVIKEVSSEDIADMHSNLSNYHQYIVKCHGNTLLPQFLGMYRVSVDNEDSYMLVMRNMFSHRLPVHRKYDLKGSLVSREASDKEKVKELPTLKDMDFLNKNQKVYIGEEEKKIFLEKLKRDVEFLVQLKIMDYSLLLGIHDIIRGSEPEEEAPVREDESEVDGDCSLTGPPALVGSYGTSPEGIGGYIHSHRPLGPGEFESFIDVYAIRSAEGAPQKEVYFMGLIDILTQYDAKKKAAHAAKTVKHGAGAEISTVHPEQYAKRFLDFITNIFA
# Sequence of UniProt Q9NTI5 (Q9NTI5 whole entry, looked up): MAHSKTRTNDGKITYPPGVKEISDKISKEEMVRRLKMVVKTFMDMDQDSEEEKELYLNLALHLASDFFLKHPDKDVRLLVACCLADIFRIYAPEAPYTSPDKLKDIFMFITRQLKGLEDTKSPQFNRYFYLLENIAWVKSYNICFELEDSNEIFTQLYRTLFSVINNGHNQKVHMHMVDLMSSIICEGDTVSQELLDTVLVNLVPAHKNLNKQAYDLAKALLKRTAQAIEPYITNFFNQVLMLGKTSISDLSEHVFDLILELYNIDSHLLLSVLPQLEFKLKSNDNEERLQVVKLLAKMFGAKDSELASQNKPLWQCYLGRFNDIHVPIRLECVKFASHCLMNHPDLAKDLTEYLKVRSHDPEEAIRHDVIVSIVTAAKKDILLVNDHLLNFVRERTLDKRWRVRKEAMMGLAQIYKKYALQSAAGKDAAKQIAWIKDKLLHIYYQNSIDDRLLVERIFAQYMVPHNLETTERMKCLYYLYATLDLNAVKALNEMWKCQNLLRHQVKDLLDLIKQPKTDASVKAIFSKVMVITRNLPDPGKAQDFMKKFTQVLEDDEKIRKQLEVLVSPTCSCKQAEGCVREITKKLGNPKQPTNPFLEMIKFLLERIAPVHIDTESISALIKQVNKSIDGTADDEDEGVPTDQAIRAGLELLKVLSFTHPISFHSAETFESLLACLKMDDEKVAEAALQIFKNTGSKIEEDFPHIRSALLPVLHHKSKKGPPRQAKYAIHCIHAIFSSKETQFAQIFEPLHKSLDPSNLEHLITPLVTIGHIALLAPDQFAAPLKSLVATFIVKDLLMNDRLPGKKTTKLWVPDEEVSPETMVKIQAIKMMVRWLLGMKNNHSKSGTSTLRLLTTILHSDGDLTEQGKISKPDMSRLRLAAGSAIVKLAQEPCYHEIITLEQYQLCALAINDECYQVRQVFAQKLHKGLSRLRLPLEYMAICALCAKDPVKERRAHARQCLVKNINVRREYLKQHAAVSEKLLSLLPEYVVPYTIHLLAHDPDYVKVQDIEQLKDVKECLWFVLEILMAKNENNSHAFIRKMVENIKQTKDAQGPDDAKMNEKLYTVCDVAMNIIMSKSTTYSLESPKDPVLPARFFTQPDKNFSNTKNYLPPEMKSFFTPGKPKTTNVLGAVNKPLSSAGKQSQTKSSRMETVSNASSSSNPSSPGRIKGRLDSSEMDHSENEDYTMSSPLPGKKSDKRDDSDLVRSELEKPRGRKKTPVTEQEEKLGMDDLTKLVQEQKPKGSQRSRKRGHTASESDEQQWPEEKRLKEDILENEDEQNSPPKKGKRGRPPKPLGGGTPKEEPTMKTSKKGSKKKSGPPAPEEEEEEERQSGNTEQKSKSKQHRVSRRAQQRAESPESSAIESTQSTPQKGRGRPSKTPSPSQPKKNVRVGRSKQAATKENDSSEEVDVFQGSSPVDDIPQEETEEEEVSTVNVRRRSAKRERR
# Sequence of UniProt Q8NEB9 (Q8NEB9 whole entry, looked up): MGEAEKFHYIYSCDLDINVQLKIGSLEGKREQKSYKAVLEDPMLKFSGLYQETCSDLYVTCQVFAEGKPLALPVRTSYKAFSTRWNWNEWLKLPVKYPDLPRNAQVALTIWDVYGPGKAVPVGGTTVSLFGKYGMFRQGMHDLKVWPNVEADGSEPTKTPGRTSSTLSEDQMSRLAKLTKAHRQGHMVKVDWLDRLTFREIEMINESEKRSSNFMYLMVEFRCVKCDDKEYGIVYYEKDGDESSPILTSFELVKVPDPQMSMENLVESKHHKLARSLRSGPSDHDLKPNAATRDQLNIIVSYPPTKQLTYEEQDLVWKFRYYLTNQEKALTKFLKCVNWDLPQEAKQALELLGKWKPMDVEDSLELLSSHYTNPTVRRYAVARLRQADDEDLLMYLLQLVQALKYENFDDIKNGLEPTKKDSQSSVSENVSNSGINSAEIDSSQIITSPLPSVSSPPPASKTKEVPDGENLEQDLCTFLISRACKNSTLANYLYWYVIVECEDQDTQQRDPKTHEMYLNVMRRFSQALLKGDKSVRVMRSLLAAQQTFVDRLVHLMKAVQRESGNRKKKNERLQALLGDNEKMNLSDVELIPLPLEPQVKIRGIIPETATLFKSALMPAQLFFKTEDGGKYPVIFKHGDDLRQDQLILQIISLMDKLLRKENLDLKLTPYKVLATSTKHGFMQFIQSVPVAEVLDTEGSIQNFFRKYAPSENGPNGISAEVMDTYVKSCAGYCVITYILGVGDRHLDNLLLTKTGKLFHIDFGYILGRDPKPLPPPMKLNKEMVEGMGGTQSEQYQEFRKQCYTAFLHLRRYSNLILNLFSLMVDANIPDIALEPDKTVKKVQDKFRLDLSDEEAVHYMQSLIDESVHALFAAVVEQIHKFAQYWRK
# Sequence of UniProt Q96A00 (Q96A00 whole entry, looked up): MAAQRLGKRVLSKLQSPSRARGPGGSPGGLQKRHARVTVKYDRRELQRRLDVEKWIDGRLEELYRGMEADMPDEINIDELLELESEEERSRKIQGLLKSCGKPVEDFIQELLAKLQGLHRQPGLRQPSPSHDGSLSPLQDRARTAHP
Target,log2 fold change [1],log2 fold change (crizotinib),log2 fold change [2],log2 fold change [3],log2 fold change (duvelisib),log2 fold change (gandotinib),log2 fold change (tozasertib),log2 fold change [4],log2 fold change (doramapimod),log2 fold change (ispinesib),log2 fold change (bafetinib),log2 fold change [5],log2 fold change (nilotinib),log2 fold change [6],log2 fold change (dasatinib),log2 fold change [7],log2 fold change [8],log2 fold change [9],log2 fold change (tipifarnib),log2 fold change (mubritinib)
PYGL (UniProt P06737),-0.122,0.003,0.026,-0.019,0.03,0.013,-0.022,-0.023,0.001,0.015,-0.218,0.006,-0.202,0.036,-0.027,-0.035,0.001,-0.005,0.016,0.052
PIP4P1 isoform 2 (UniProt Q86T03),0.021,-0.395 (active),-0.123,0.086,-0.085,0.107,0.021,-0.048,-0.025,-0.353 (active),-0.044,0.102,0.031,-0.004,0.051,-0.016,-0.158,0.01,0.112,-0.037
POLR3K (UniProt Q9Y2Y1),-0.026,0.015,0.035,-0.027,0.067,0.066,-0.011,-0.059,0.038,-0.075,-0.006,-0.039,0.035,-0.003,0.098,0.01,-0.02,-0.021,0.033,-0.088
PCBP1 (UniProt Q15365),0.012,0,0.094,-0.012,0.042,-0.12,0.047,0.07,-0.016,0.028,-0.007,0.033,-0.057,-0.086,-0.111,-0.026,0.064,-0.004,-0.119,-0.011
PRPF4B (UniProt Q13523),0.024,-0.006,-0.025,-0.089,-0.081,0.007,0.062,0.01,0.044,0.082,0.188,-0.096,0.153,-0.626 (active),0.081,-0.163,0.005,-0.056,0.117,0.069
PDS5B (UniProt Q9NTI5),0.03,-0.229,0.222,0.041,0.004,-0.149,-0.604 (active),0.208,-0.074,-0.225,0.041,-0.139,-0.314,0.04,-0.244,-0.031,0.038,0.147,0.054,0.127
PIP4K2C (UniProt Q8TBX8),1.06 (active),-0.058,0.042,0.063,0.047,0.033,0.018,0.057,-0.044,0.009,0.663,-0.112,0.354,0.053,-0.042,1.25 (active),0.144,0.568,-0.07,-0.084
PSME4 (UniProt Q14997),0.036,-0.161,0.013,0.052,0.02,-0.082,-0.078,0.093,0.045,-0.09,0.069,0.141,-0.057,0.016,-0.084,-0.098,0.015,-0.006,-0.036,0.052
PLK1 (UniProt P53350),-0.113,-0.105,-0.194,0.031,0.012,0.095,0.037,-0.1,0.032,0.01,-0.048,0.003,-0.062,-1.37 (active),-0.125,0.152,0.006,-0.013,0.019,0.003
POLR3D (UniProt P05423),0.088,-0.035,-0.064,0.112,0.011,-0.056,-0.063,-0.085,0.022,-0.05,-0.052,0.044,0.023,-0.125,1.17,0.057,-0.082,0.046,0.018,-0.072
PTDSS1 (UniProt P48651),-0.029,-0.141,-0.05,0.209,-0.225,-0.039,-0.048,0.105,0.151,-0.326,-0.125,0.092,-0.166,0.084,-0.002,0.017,-0.089,0.042,0.018,-0.074
PPP1R14A (UniProt Q96A00),0.078,0.011,0.005,0.003,0.06,0.106,-0.017,-0.049,-0.086,0.319,-0.058,0.026,-0.01,0.013,0.019,0.026,0.076,-0.055,0,0.033
PIK3C3 (UniProt Q8NEB9),0.147,-0.037,-0.125,0.06,0.258 (active),0.164,0.012,-0.008,0.127,-0.101,0.065,-0.011,0.043,-0.039,-0.04,0.202,-0.035,-0.006,0.047,0.042
PITRM1 isoform 2 (UniProt Q5JRX3),-0.042,0.01,0.094,-0.023,0.072,0.038,-0.029,0,-0.014,-0.38 (active),-0.052,-0.039,-0.108,0.01,-0.132,-0.088,0.119,-0.004,0.003,0.005
PRPF40A (UniProt O75400),-0.023,0.071,0.105,-0.061,0.018,-0.04,0.061,0.104,0.021,-0.034,-0.014,0.005,-0.085,-0.058,-0.05,-0.135,0.082,0.048,0.045,-0.013
